The source made the active and inactive calls. Rule for the calls: active = hit-call score of the fitted dose curve at least 0.9, where 1 is the maximum; inactive = score below 0.9.

For the experiment, the target named is Cellular tumor antigen p53 (Homo sapiens) (UniProt P04637). Nature of the experiment: ATG_p53_CIS: Attagene CIS-FACTORIAL HepG2 Assay for human p53 Transcription Factor (AID 2282994). As to conditions: HepG2 p53 cis-element reporter, Attagene mRNA; actives raise or lower the signal. In a few lines: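 Endogenous p53 activity read in transiently transfected HepG2 from a cis-element-driven reporter transcript after 24 h exposure. RNA reverse-transcribed, PCR-amplified, fluorescently labelled and sized by capillary electrophoresis; gain or loss fitted against DMSO baseline.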
Sequence of Cellular tumor antigen p53 (Homo sapiens) (P04637 whole entry, looked up): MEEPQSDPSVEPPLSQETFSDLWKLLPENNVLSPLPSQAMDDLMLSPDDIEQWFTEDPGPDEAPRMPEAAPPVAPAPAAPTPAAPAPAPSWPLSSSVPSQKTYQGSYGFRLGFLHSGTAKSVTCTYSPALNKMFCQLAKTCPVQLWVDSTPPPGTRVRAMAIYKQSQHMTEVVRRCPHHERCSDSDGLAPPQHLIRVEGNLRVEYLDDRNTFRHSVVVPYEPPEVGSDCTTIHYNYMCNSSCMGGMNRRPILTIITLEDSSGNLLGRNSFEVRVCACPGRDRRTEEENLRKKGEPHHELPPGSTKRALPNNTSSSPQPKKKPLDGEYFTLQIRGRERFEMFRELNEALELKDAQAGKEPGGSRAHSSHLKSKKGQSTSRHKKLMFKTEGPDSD
Take `Brc1cc(Br)c(Oc2c(Br)cc(Br)c(Br)c2Br)cc1Br`: the result was inactive.
The value for `FC(F)(F)C(F)(F)C(F)(F)C(F)(F)I` was “inactive”.
Turning to `Cc1ccc(C(=O)c2ccccc2)cc1`, the result was inactive.
With `FC(OC(F)(F)C(F)(F)C(F)(F)F)C(F)(F)F` (configuration not stated), the result was inactive.
Consider `C=CC(=O)OCCC(F)(F)C(F)(F)C(F)(F)C(F)(F)C(F)(F)C(F)(F)C(F)(F)C(F)(F)F`, for which the molecule was classed as inactive.
Then `OCC(F)(F)C(F)(F)C(F)(F)C(F)(F)C(F)(F)C(F)(F)C(F)(F)C(F)(F)C(F)(F)C(F)(F)C(F)(F)F`, with “inactive”; and `CCCCCCCCC1CCC(=O)O1` (configuration not stated), with “inactive”; and `CC1CCC(C(=O)O)CC1` (configuration not stated), with “inactive”.
The value for `Cc1ccc2ccc3ccc(C)cc3c2c1` was “inactive”; that for `O=S(=O)(O)C(F)(F)C(F)(F)C(F)(F)C(F)(F)C(F)(F)C(F)(F)C(F)(F)C(F)(F)C(F)(F)C(F)(F)F` was “inactive”.
For the molecule `Oc1cc2ccccc2cc1O`, the result was inactive.
Turning to `CCCCCCC(C)(C)C(=O)O`, the call was inactive.
Then `NC(C(F)(F)F)C(F)(F)F`, with “inactive”; and `O=CC(F)(F)C(F)(F)C(F)(F)F`, with “inactive”; and `CC1=NN(c2ccccc2)C(=O)C1`, with “inactive”.
Turning to `CCc1cccc(CC)c1NC(=O)C(=O)O`, the molecule was classed as inactive.
Then `Cc1cc(C(C)(C)C)c(O)c(C(C)(C)C)c1`, with “inactive”; and `CC=O`, with “inactive”.
The value for `O=P(O)(O)CCC(F)(F)C(F)(F)C(F)(F)C(F)(F)C(F)(F)C(F)(F)C(F)(F)C(F)(F)F` was “inactive”.
The value for `CCCCCc1ccc(O)cc1` was “inactive”; that for `FC(F)=C(F)C(F)(F)C(F)(F)C(F)(F)C(F)F` was “inactive”.
Regarding `COC(=O)C(F)(F)C(F)(F)C(F)(F)C(F)(F)C(F)(F)F`, the molecule was called inactive.

(Values after PubChem BioAssay (EPA / NIEHS).)
